Assay results published in a collection of fitness landscapes (doi:10.1126/science.1257360).
Over roughly 140,000 sequences, “enrichment ratio after two sorts for PhoP signalling” has its median near 0; the highest 2% begin near 11. For the sample, the highest values were picked, then their nearest neighbours and some sequences at random.

B1: PhoQ; a variant is named by its letters at X, in order, P23837 (parent)
chain: MKKLLRLFFPLSLRVRFLLATAAVVLVLSLAYGMVALIGYSVSFDKTTFRLLRGESNLFYTLAKWENNKLHVELPENIDKQSPTMTLIYDENGQLLWAQRDVPWLMKMIQPDWLKSNGFHEIEADVNDTSLLLSGDHSIQQQLQEVREDDDDAEMTHSVAVNVYPATSRMPKLTIVVVDTIPVELKSSYMVWSWFIYVLSANLLLVIPLLWVAAWWSLRPIEALAKEVRELEEHNRELLNPATTRELTSLVRNLNRLLKSERERYDKYRTTLTDLTHSLKTPLXXLQXXLRSLRSEKMSVSDAEPVMLEQISRISQQIGYYLHRASMRGGTLLSRELHPVAPLLDNLTSALNKVYQRKGVNISLDISPEISFVGEQNDFVEVMGNVLDNACKYCLEFVEISARQTDEHLYIVVEDDGPGIPLSKREVIFDRGQRVDTLRPGQGVGLAVAREITEQYEGKIVAGESMLGGARMEVIFGRQHSAPKDE

Variants of: B1
Test: enrichment ratio after two sorts for PhoP signalling (ratio (wild type AVST 3.29)); higher = more functional
Conditions: with PhoP (E. coli)

LFRE and EYQC cannot be ordered by enrichment ratio: at most 0.25 for the first, at most 0.25 for the second.

First: GNCF
Second: GVCF
The enrichment ratio of the first is lower: 6.9 for the first, 25 for the second.

PVCF and NVCF cannot be ordered by enrichment ratio: at most 0.25 for the first, at most 0.25 for the second.

Going from FVCF to MVCF, the enrichment ratio falls from 12 to 5.97.

KKRY and LMRK cannot be ordered by enrichment ratio: at most 0.25 for the first, at most 0.25 for the second.

KFQK and KDWW cannot be ordered by enrichment ratio: at most 0.25 for the first, at most 0.25 for the second.

Compared with TEMV, HRMR is lower in enrichment ratio: 20.2 for the first, at most 0.25 for the second.

Compared with TEMR, TEMW is lower in enrichment ratio: 12.2 for the first, at most 0.25 for the second.

Going from TEMD to MEIG, the enrichment ratio rises from 1.58 to 8.35.

TEEV and TEGR cannot be ordered by enrichment ratio: at most 0.25 for the first, at most 0.25 for the second.

Going from TEYV to TEIG, the enrichment ratio rises from 4.31 to 18.6.

Going from NEIG to TEMS, the enrichment ratio rises from at most 0.25 to 11.4.

VAVY and IKRV cannot be ordered by enrichment ratio: at most 0.25 for the first, at most 0.25 for the second.

WDMR and RSTE cannot be ordered by enrichment ratio: at most 0.25 for the first, at most 0.25 for the second.

RVPP and KQPC cannot be ordered by enrichment ratio: at most 0.25 for the first, at most 0.25 for the second.

EFMI and QNHE cannot be ordered by enrichment ratio: at most 0.25 for the first, at most 0.25 for the second.

HRLN and REIC cannot be ordered by enrichment ratio: at most 0.25 for the first, at most 0.25 for the second.

Going from VPQL to TEVG, the enrichment ratio rises from at most 0.25 to 10.9.

Compared with TEWV, TGGV is lower in enrichment ratio: 18.4 for the first, 4.98 for the second.

First: TEGV
Second: TEMK
The enrichment ratio of the first is lower: 12.6 for the first, 32.5 for the second.

First: HPWV
Second: TEHV
The enrichment ratio of the first is lower: at most 0.25 for the first, 10.3 for the second.

KRMK and NRMK cannot be ordered by enrichment ratio: at most 0.25 for the first, at most 0.25 for the second.

Compared with TEGG, KSWV is lower in enrichment ratio: 5.71 for the first, at most 0.25 for the second.

Compared with TEMG, GQIN is lower in enrichment ratio: 19.1 for the first, at most 0.25 for the second.

NEIF and PWWM cannot be ordered by enrichment ratio: at most 0.25 for the first, at most 0.25 for the second.

LMKL and AMSP cannot be ordered by enrichment ratio: at most 0.25 for the first, at most 0.25 for the second.

Going from TEAG to TEMI, the enrichment ratio rises from 19.7 to 51.6.

First: TEMY
Second: KRMA
The enrichment ratio of the first is higher: 12.3 for the first, at most 0.25 for the second.

Compared with TRMY, TEMT is higher in enrichment ratio: 0.856 for the first, 7.24 for the second.

First: MEAG
Second: TEMF
The enrichment ratio of the first is lower: at most 0.25 for the first, 5.53 for the second.

SRMA and LRMY cannot be ordered by enrichment ratio: at most 0.25 for the first, at most 0.25 for the second.

First: TEMA
Second: NEAG
The enrichment ratio of the first is higher: 38.6 for the first, 2.93 for the second.

KIPV and QTVW cannot be ordered by enrichment ratio: at most 0.25 for the first, at most 0.25 for the second.

Going from FSFP to AQCQ, the enrichment ratio rises from at most 0.25 to 31.6.

Compared with AQCS, AQCI is lower in enrichment ratio: 11.1 for the first, 8.62 for the second.

Compared with EQCQ, AQGM is higher in enrichment ratio: at most 0.25 for the first, 13.3 for the second.

First: AKFM
Second: AIFM
The enrichment ratio of the first is higher: 0.887 for the first, at most 0.25 for the second.

Compared with AQFM, AQGR is lower in enrichment ratio: 12.2 for the first, at most 0.25 for the second.

First: AQGD
Second: AQCA
The enrichment ratio of the first is lower: at most 0.25 for the first, 32.5 for the second.

AQQP and NSDI cannot be ordered by enrichment ratio: at most 0.25 for the first, at most 0.25 for the second.

SHDW and PPSE cannot be ordered by enrichment ratio: at most 0.25 for the first, at most 0.25 for the second.

GEHW and SDNF cannot be ordered by enrichment ratio: at most 0.25 for the first, at most 0.25 for the second.
